ERK AVP inh: blocks ERK signaling stimulated by vasopressin | HEK293-V1b, vasopressin-stimulated pERK AlphaScreen | Potency, µM (series often up to 57.5 µM), actives largely listed as inhibitors | hit rate 0.99% among 72,000 | AID 995; further: nearly all actives have a fitted effect of over 55% in size
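HEK293 cells stably expressing V1b receptor, preincubated 30 min at 37 °C with compound, then stimulated 5 min with 25 nM vasopressin. Phospho-ERK by AlphaScreen SureFire after 5 h RT; normalized to DMSO and vasopressin; AC50 by Hill fit.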
15-hLO inh: inhibitors of human 15-lipoxygenase (ALOX15); P16050; hit rate 1.4% among 74,000; purified 15hLO-1, xylenol orange hydroperoxide absorbance; Potency, µM (doses to about 57.1 µM), usual class: inhibitors; AID 887; further: nearly all actives have a fitted effect of over 55% in size
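Readout: Fe(III)-xylenol orange absorbance, 573-to-405 nm ratio as reaction progress. Enzyme 40 nM purified human 15hLO-1, substrate 50 uM arachidonic acid, 6 min RT after 15 min compound preincubation; Hepes pH 7.5 buffer with Triton X-100.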
CRE Fsk mod: modulators of forskolin-stimulated CRE signaling in CHO cells | hit rate 2.5% among 71,000 | CHO CRE-bla reporter (cAMP response element driving beta-lactamase), forskolin EC10, beta-lactamase ratio | AID 662 | Potency, µM (highest dose often 38.2 µM), actives largely listed as activators; active means well fitted activation curve with a large enough effect in the signal ratio, with a control signal flat, not every such curve was filed as active; inconclusive means small, poorly fitted or top-dose-only effect, or effect the other way, or a change in a side signal; the % refers to the signal ratio
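qHTS titration format; CRE-bla CHO reporter; stimulus EC10 NKH 477, a water-soluble forskolin. Read: CCF4 460/530 nm ratio. Potency expressed as AC50 for activators or inhibitors.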
ALOX15B inhib: blocks human 15-lipoxygenase 2 activity | O15296 | purified 15hLO-2, xylenol orange hydroperoxide absorbance | hit rate 0.56% among 110,000 | Potency, µM (highest dose often 57.1 µM), most hits filed as inhibitors; further: nearly all actives have a fitted effect of over 60% in size
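Enzyme 50 nM, AA 45 uM, 25 mM Hepes pH 7.5 + 0.01% Triton X-100; cpd preinc 15 min RT, rxn 90 min RT; stop/detect with 200 uM XO + 300 uM Fe(II) in 50 mM H2SO4, 30 min; A573/A405.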
Numbers stand for hits; [ ] = dose if it differs, or a comment. Rows were chosen to be rich in hits. Some 3.2% of all compounds tested hit in one or more screens of this group. Unless noted, the call rests on the fitted dose curve; in most records, active means well fitted inhibition curve with a large enough effect; inconclusive means small, poorly fitted or top-dose-only effect; inactive means no such curve, though single readings can be large or run the other way.

What do the screens show for `N#CCCn1c(=O)c(-c2ccc(Cl)cc2)nc2cnc(N3CCOCC3)nc21`?
ERK AVP inh: inactive; 15-hLO inh: inactive; CRE Fsk mod: 5µM; ALOX15B inhib: inactive

How did CCOc1nc(Nc2ccc(OC)c(Cl)c2)nc(N2CCN(c3ccc(OC)cc3)CC2)n1 do in these assays?
ALOX15B inhib: inactive

How did COc1ccc(COn2c(=O)c(C)[n+]([O-])c3ccccc32)cc1OC do in these assays?
ERK AVP inh: inconclusive; 15-hLO inh: inactive; CRE Fsk mod: 10µM; ALOX15B inhib: inactive

How did CC(C)CO/N=C1/C[C@@H](O)[C@@H](O)[C@@H]2[C@@H]3C(=O)N(c4cccc(Oc5ccccc5)c4)C(=O)[C@H]3CC[C@H]12 do in these assays?
ERK AVP inh: inactive[11.5 µM]; 15-hLO inh: inactive[11.4 µM]

Results for CC(C)CN1CCC2(CC1)CCN(S(=O)(=O)c1ccccc1)CC2 ?
ERK AVP inh: inactive; 15-hLO inh: inactive; CRE Fsk mod: inactive; ALOX15B inhib: inactive

How did N#CCCn1c(=O)cnc2cnc(N3CCOCC3)nc21 do in these assays?
ERK AVP inh: 6.3µM; 15-hLO inh: inactive; CRE Fsk mod: inactive; ALOX15B inhib: inactive

How did COc1ccc(OC)c(-c2cc(C(=O)Nc3c(C)nn(Cc4ccccc4Cl)c3C)no2)c1 do in these assays?
ERK AVP inh: inactive; 15-hLO inh: inactive; CRE Fsk mod: 2.51µM; ALOX15B inhib: inactive

What do the screens show for `c1ccc2c[n+](Cc3ccnc4ccccc34)ccc2c1`?
ERK AVP inh: inactive[11.5 µM]; 15-hLO inh: inactive[11.4 µM]; CRE Fsk mod: inactive[7.6 µM]; ALOX15B inhib: inactive[11.4 µM]

What do the screens show for `CC(C)(C)NC(=O)[C@@H]1CC[C@@H]2[C@@H]3CC[C@@H]4NC(=O)C=C[C@@]4(C)[C@H]3CC[C@]21C`?
ERK AVP inh: inactive; 15-hLO inh: inactive; CRE Fsk mod: inactive; ALOX15B inhib: inactive

Results for OCc1c[nH]c2ccccc12 ?
ERK AVP inh: inactive; 15-hLO inh: inactive; CRE Fsk mod: inactive; ALOX15B inhib: inactive

How did COCCn1c(=O)c(-c2cccc(C#N)c2)nc2cnc(N3CCN(C)CC3)nc21 do in these assays?
ERK AVP inh: inactive; 15-hLO inh: inactive; CRE Fsk mod: 13µM; ALOX15B inhib: inactive

What do the screens show for `Cc1cc2ccccc2n1CCNC(=O)C1CC1`?
15-hLO inh: inactive; CRE Fsk mod: 12.6µM

How did COc1ccc(-c2cc(C(=O)Nc3c(C)nn(Cc4ccccc4Cl)c3C)no2)cc1OC do in these assays?
ERK AVP inh: inconclusive; 15-hLO inh: inactive; CRE Fsk mod: inconclusive; ALOX15B inhib: inactive

What do the screens show for `CCNc1ncc2nc(C)c(=O)n(C[C@H]3CCCO3)c2n1`?
ERK AVP inh: inconclusive; 15-hLO inh: inactive; CRE Fsk mod: 10µM; ALOX15B inhib: inactive

What do the screens show for `Cc1ccc2[nH]c3c(NCCN4CCOCC4)ncnc3c2c1`?
ALOX15B inhib: inactive

How did COc1cccc(Cn2c(=O)c(C)nc3cnc(Nc4cccc(OC)c4)nc32)c1 do in these assays?
ERK AVP inh: inconclusive; 15-hLO inh: inactive; CRE Fsk mod: inconclusive; ALOX15B inhib: inactive

Results for Cc1cc(C)c2cc(CN(CCO)C(=O)Nc3ccc(Cl)cc3)c(=O)[nH]c2c1 ?
ERK AVP inh: 32µM; 15-hLO inh: inconclusive; CRE Fsk mod: inactive; ALOX15B inhib: inactive

How did COC(=O)c1ccc(CSc2nc3c(cnn3-c3ccc(C)cc3)c(=O)[nH]2)o1 do in these assays?
ERK AVP inh: inactive; 15-hLO inh: inactive; CRE Fsk mod: 6.31µM

What do the screens show for `Fc1cc2nc(-c3ccncc3)[nH]c2cc1F`?
ERK AVP inh: inactive; 15-hLO inh: inactive; CRE Fsk mod: inconclusive; ALOX15B inhib: inactive

Results for Cc1ccc(C(=O)CCNc2cccc(Br)c2)o1 ?
ERK AVP inh: inconclusive; 15-hLO inh: 12.6µM; CRE Fsk mod: inactive; ALOX15B inhib: inactive

Results for CCOC(=O)c1c(NC(=O)CN2CCCCC2)sc2c1CCCC2O (configuration not stated) ?
ERK AVP inh: inactive; 15-hLO inh: inactive; CRE Fsk mod: 10µM; ALOX15B inhib: inactive

Results for On1onc2c3cc(-c4ccccc4)nc3ccc21 ?
ERK AVP inh: 25µM; 15-hLO inh: inactive; CRE Fsk mod: inconclusive; ALOX15B inhib: inactive

How did CCCCCc1nnc(NC(=O)C2CCCO2)s1 (configuration not stated) do in these assays?
ERK AVP inh: inactive; 15-hLO inh: inactive; CRE Fsk mod: inactive; ALOX15B inhib: inactive

How did CN(C)Cc1ccccc1-c1cc(NCc2ccccc2)ncn1 do in these assays?
ERK AVP inh: inactive; 15-hLO inh: inactive; CRE Fsk mod: inactive; ALOX15B inhib: inactive

How did CCOC(=O)c1c(C)[nH]c(N=Nc2ccc(C)cc2C)c1C do in these assays?
ALOX15B inhib: inactive

Bioassay records deposited in PubChem BioAssay by National Center for Advancing Translational Sciences (NCATS).
